# Experimental data reported in the supplement of paper PMC13380429.
# Unmarked numbers belong to inactive results.
# System: Vero E6 infected with SARS-CoV-2
# Assay: SARS-CoV-2 infection rate relative to infected DMSO; higher = more infection, active = 60 or less
# Details: 24 h
row,Structure (SMILES),SARS-CoV-2 infection rate
1,O=C1NC(=O)c2cc(Nc3ccccc3)c(Nc3ccccc3)cc21 (10 µM),72%
2,N[C@@H](Cc1cc(-c2ccc(Cl)cc2Cl)cc(CP(=O)(O)O)c1O)C(=O)O (10 µM),107%
3,CCOC(=O)c1c(C)n(C)c2ccc(O)cc12 [mecarbinate] (10 µM),112%
4,O=C(OCCN1CCOCC1)c1cccnc1Nc1cccc(C(F)(F)F)c1 [morniflumate] (10 µM),108%
5,C=C[C@H]1CN2CC[C@H]1C[C@@H]2[C@@H](O)c1ccnc2ccc(OC)cc12 [quinidine] (10 µM),108%
6,COCCOc1ccc(N2CCN(CCn3ncc4c3nc(N)n3nc(-c5ccco5)nc43)CC2)cc1 [preladenant] (10 µM),111%
7,CCCCCCNC(=O)n1cc(F)c(=O)[nH]c1=O [Carmofur] (0.833333 µM),106%
8,COC(=O)[C@@H](N)CCCNC(=N)N[N+](=O)[O-] (10 µM),98.5%
9,COc1ccc(CCNCC(O)COc2cccc(C)c2)cc1OC (stereo not drawn) [bevantolol] (10 µM),110%
10,CCN(CC)Cc1ccc(C(=O)N(CCc2ccccc2OC)[C@@H]2CCNC2)cc1 (10 µM),98.5%
11,CC1Oc2cc(cnc2N)-c2c(nn(C)c2C#N)CN(C)C(=O)c2ccc(F)cc21 (stereo not drawn) (0.833333 µM),81.5%
12,CNC(=O)c1cccc(-c2ccc3c(N4CCOC[C@@H]4C)nc(N4CCOC[C@@H]4C)nc3n2)c1 (10 µM),108%
13,C[C@H](NC(=O)c1sccc1OCc1ccc(Cl)cc1)c1ccccc1 (10 µM),94.5%
14,COc1cccc(C(=O)CCN[C@@H](C)[C@H](O)c2ccccc2)c1 [oxyfedrine] (10 µM),102%
15,CCn1cc(C(=O)O)c(=O)c2cc(F)c(N3CCNCC3)nc21 [enoxacin] (10 µM),105%
16,Nc1ccc(S(=O)(=O)c2ccc(N)cc2)cc1 [dapsone] (10 µM),99.5%
17,CCN(CC)C(=O)c1ccc(C2=CC3(CCNCC3)Oc3cccc(O)c32)cc1 (10 µM),122%
18,CCC(C)SSc1ncc[nH]1 (stereo not drawn) (10 µM),95%
19,Cc1ccc(C(=O)N(CCCN)[C@@H](c2nc3cc(Cl)ccc3c(=O)n2Cc2ccccc2)C(C)C)cc1 [ispinesib] (0.833333 µM),110%
20,Cc1c(C(=O)Nc2ccc(N3C[C@@H](C)O[C@@H](C)C3)nc2)cccc1-c1ccc(OC(F)(F)F)cc1 [sonidegib] (10 µM),108%
21,c1cc2c(cc1[C@H]1OC[C@H]3[C@@H]1CO[C@@H]3c1ccc3c(c1)OCO3)OCO2 [sesamin] (10 µM),120%
22,CCc1oc2ccccc2c1C(=O)c1cc(Br)c(O)c(Br)c1 [benzbromarone] (10 µM),85.5%
23,COc1cc(OC)c(/C=C2/C(=O)Nc3ccccc32)c(OC)c1 (10 µM),96.5%
24,CSCC[C@H](NC(=O)[C@H](CC(C)C)NC(=O)[C@@H](Cc1c[nH]c2ccccc12)NC(=O)[C@H](Cc1ccccc1)N(C)C(=O)[C@@H](Cc1c[nH]c2ccccc12)NC(=O)[C@@H](N)CCCNC(=N)N)C(N)=O [antagonist-g] (10 µM),114%
25,S=C=Nc1ccc(N=C=S)cc1 [bitoscanate] (10 µM),106%
26,CC[C@H](C)[C@H](N)C1=N[C@H](C(=O)N[C@@H](CC(C)C)C(=O)N[C@H](CCC(=O)O)C(=O)N[C@H](C(=O)N[C@H]2CCCCNC(=O)[C@H](CC(N)=O)NC(=O)[C@@H](CC(=O)O)NC(=O)[C@H](Cc3cnc[nH]3)NC(=O)[C@@H](Cc3ccccc3)NC(=O)[C@H]([C@@H](C)CC)NC(=O)[C@@H](CCCN)NC2=O)[C@@H](C)CC)CS1 [bacitracin] (10 µM),112%
27,O=C(NCCCN1CCOCC1)c1ccc(Cl)cc1 [eprobemide] (10 µM),108%
28,O[C@@](Cc1nc(CC2(C(F)(F)F)CC2)c[nH]1)(c1ccc(-n2cccn2)cc1)C(F)(F)F (10 µM),112%
